The campaign covered roughly 340,000 compounds. About 2,100 (0.62%) were called active. The list is a sample of the results. Potency and affinity values are given separately. Values without a mark were called inactive.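 How the source made its calls: active means first-screen hits whose inhibition reached a set limit at any dose in the follow-up dose series; inconclusive means inhibition above the set first-screen limit but never retested; inactive means the rest.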

The target of this assay is Rac GTPase-activating protein 1 (Homo sapiens) (UniProt Q9H0H5). Nature of the assay: MgcRacGAP GTPase-activating activity inhibitors, confirmation, biochemical, ADP Hunter fluorescence, primary and confirmatory (AID 624330).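 Further: fluorescence reports GDP produced by GAP-driven GTP hydrolysis.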 To be noted: MgcRacGAP-stimulated Rac1 GTP hydrolysis, at 30 µM, stronger effect = higher value, GST-tagged Rac1 F28L mutant substrate.
Sequence of Rac GTPase-activating protein 1 (Homo sapiens) (Q9H0H5 whole entry, looked up): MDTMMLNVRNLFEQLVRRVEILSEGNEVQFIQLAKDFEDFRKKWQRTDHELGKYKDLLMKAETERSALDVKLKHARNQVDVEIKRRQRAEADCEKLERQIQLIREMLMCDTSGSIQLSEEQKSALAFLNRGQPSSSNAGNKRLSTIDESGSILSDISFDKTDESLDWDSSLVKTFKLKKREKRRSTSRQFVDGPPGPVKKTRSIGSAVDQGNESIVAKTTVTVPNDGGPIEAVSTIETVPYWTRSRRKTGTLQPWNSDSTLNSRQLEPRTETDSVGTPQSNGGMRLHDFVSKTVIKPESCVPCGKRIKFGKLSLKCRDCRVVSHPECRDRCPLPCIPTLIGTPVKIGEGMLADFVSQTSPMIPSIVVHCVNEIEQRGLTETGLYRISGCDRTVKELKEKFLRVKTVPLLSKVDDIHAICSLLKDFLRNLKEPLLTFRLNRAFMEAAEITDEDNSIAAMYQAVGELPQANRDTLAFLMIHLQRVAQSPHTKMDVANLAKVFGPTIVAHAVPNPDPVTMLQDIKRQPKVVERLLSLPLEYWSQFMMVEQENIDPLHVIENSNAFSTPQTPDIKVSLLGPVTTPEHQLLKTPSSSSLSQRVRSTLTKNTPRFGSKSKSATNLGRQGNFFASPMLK
Regarding `CCN(CC)CCNC(=O)NC(=O)c1ccc(Cl)cc1`, the inhibition is -9.05%. With `O=C(NCc1ccccc1F)C(=O)NCC1OCCCN1S(=O)(=O)c1cccs1` (stereo unspecified) the figure was -0.33%; with `COc1ccc(NC(=O)COc2nsnc2N2CCCCC2)cc1`, 17.2%; with `Cc1ccc(N(Cc2ccc(C(=O)NCC3CCCO3)cc2)S(C)(=O)=O)cc1C` (stereo unspecified), -2.07%. Take `CC(=O)NC1C(Oc2ccc(C=O)cc2)OC(COC(C)=O)C(OC(C)=O)C1OC(C)=O` (stereo unspecified): the inhibition is 0.46%. In the case of `COc1ccc(O[C@@H]2O[C@H](COC(C)=O)[C@@H](OC(C)=O)[C@H](OC(C)=O)[C@H]2NC(C)=O)cc1`, the inhibition is 5.33%. To `O=C(NCc1ccc(F)cc1F)Nc1cnccc1C(F)(F)F` belongs 0.3%; to `CC1(c2nnc(-c3ccccc3)o2)CC(c2c(Cl)cccc2Cl)=NO1` (stereo unspecified), 7.59%. In the case of `C(=N\N1CCN(c2ccccc2)CC1)/c1ccccc1`, the inhibition was 9.75%. Take `C(=N\N1CCN(c2ccccn2)CC1)/c1ccccn1`: the inhibition is 13.7%. To `Cc1ccc(/C=N/N2CCN(c3ccccc3)CC2)cc1` belongs 14.1%; to `Cc1ccc(/C=N/N2CCN(c3ccccn3)CC2)cc1`, 6.1%. As to `COc1ccc(CCNC(=O)C2CCN(S(=O)(=O)c3ccc(OC)c(OC)c3)CC2)cc1OC`, the inhibition was 1.02%. In the case of `CCCOc1ccc(C2C(C(=O)c3ccc(C)o3)=C(O)C(=O)N2Cc2ccco2)cc1` (stereo unspecified), the inhibition is 9.74%. With `O=[N+]([O-])c1ccc(NN=C(C2CC2)C2CC2)c([N+](=O)[O-])c1` the figure was 9.77%; with `COC(=O)c1sc2nc(-c3ccccc3)nc(N3CCN(C)CC3)c2c1C`, 6.27%; with `COc1ccccc1N1C(=O)CC(Sc2ccccc2N)C1=O` (stereo unspecified), 2.06%.

In the case of `COc1cc2ccc(=O)oc2cc1O`, the inhibition was 16.3%. With `COc1cc2ccc(C(C)=O)c(O)c2cc1OC` the figure was 8.81%. To `COc1ccc(C(=O)Nc2c(O)ccc3ccccc23)cc1OC` belongs 9.73%. With `COc1ccc(Cc2c3cc(OC)c(OC)cc3cc[n+]2C)cc1OC` the figure was -5.7%; with `O=C(CN(Cc1ccc(Cl)cc1)C(=O)CN1C(=O)COc2ccccc21)NC1CCCC1`, 8.29%.

`O=C(Nc1cccc(F)c1)Nc1ccc(Cl)cn1`: the inhibition is 0.09%. As to `CC(=C/c1ccccc1)/C=N/N1CCN(Cc2ccc(C)cc2)CC1`, the inhibition is 7.95%. With `CCOC(=O)[C@H](O)[C@@H](O)c1cccc([C@H](O)[C@@H](O)C(=O)OCC)c1` the figure was 11.8%. To `CN(Cc1ccccc1)C(=O)c1cc(-c2ccc(Br)cc2)on1` belongs 7.89%; to `Cc1ccc(CSc2nnc(NC(=O)Cn3cnc4ccccc4c3=O)s2)cc1`, -8.67%. On to `CCOC(=O)c1c(-c2ccccc2)csc1NC(=O)CCN1CCOCC1`, for which the inhibition was 18.3%. With `CCOC(=O)c1c(-c2ccc(-c3ccccc3)cc2)csc1NC(=O)CCN1CCOCC1` the figure was -2.88%. Take `COC(=O)Cn1c(=NC(=O)C2COc3ccccc3O2)sc2cc(S(N)(=O)=O)ccc21` (stereo unspecified): the inhibition was 3.94%. With `COC(=O)c1cc(-c2ccc(Cl)cc2)n(-c2ccc(S(N)(=O)=O)cc2)n1` the figure was 5.18%; with `O=S(=O)(N/N=C/c1ccc2c(c1)OCCO2)c1ccccc1`, 9.57%; with `COC(=O)c1cc(S(=O)(=O)NCc2ccccc2)c[nH]1`, 11.6%. As for `COc1cc(O)cc2cc3c(c(O)c12)C(=O)CC(C)(O)O3` (stereo unspecified), the inhibition is -0.09%.

As to `CCOc1ccc(S(=O)(=O)n2c([N+](=O)[O-])cnc2C)c(C)c1C`, the inhibition was 6.34%. With `Cc1[nH]c(=S)c(C#N)c(C)c1CC(=O)c1ccc(Br)cc1` the figure was 8.21%; with `O=C(CN1C(=O)c2ccccc2S1(=O)=O)c1ccccc1`, 8.2%. With `O=C(CN1C(=O)c2ccccc2S1(=O)=O)c1ccc(F)c(F)c1` the figure was -3.06%. On to `COCCN(C(=O)CSc1nnc(C)n1-c1ccccc1)c1c(N)n(Cc2ccccc2)c(=O)[nH]c1=O`, for which the inhibition is 9.16%. With `Cc1cc(OCC(=O)NCc2ccccn2)c2c(C)cc(=O)oc2c1`, the inhibition was 2.23%.

With `CN(C)C/C=C(/c1ccc(Br)cc1)c1cccnc1`, the inhibition is 3.6%. To `CN(C)CCCO/N=C(\c1ccccc1)c1ccncc1` belongs 24.4%. For `CC(C)c1ccc(NC(=O)NCc2ccccn2)cc1`, the inhibition was 8.07%. As for `C[C@H](CO)N1C[C@H](C)[C@@H](CN(C)C(=O)Nc2ccc(C(F)(F)F)cc2)Oc2ccc(NC(=O)CCC(F)(F)F)cc2C1=O`, the inhibition is 5.69%.

Turning to `COCC(C)OC(=O)C(C#N)c1nc2ccccc2nc1N1CCN(Cc2ccccc2)CC1` (stereo unspecified), the inhibition is 6.54%. With `O=C(CCn1cnc2ccccc21)N/N=C/c1ccccc1O` the figure was 0.87%. For the compound `O=C(Cn1cc(C(F)(F)F)ccc1=O)N/N=C/c1ccc(Cl)cc1`, the inhibition is 11.1%.

Consider `COc1ccc(/C=N/NC(=O)CCn2nc(C)cc2C)cc1`, for which the inhibition was -2.7%. In the case of `O=C(Cn1cc(C(F)(F)F)ccc1=O)N/N=C/c1ccc(F)cc1`, the inhibition is -1.82%. On to `Cc1cc(C)n(CCC(=O)N/N=C/c2ccc(O)cc2O)n1`, for which the inhibition is -27.4%. In the case of `Cc1cc(C)n(CCC(=O)N/N=C/c2ccccc2O)n1`, the inhibition was 3.84%. On to `COc1ccc(/C=N/NC(=O)CCn2nc(C)cc2C)cc1O`, for which the inhibition is 26.5%.

For `O=C(CCn1cnc(-c2ccccc2)c1-c1ccccc1)N/N=C/c1ccc(O)cc1`, the inhibition was 27.5%. For `O=C(Nc1ccc(C(=O)N2CCCCC2)cc1)c1ccc([N+](=O)[O-])cc1`, the inhibition was 1.12%. With `Cc1ccccc1-c1cc(C(=O)O)nn1CC1CC(c2cccc([N+](=O)[O-])c2)=NO1` (stereo unspecified) the figure was 4.15%.

For the compound `COc1ccc(CCNC(=O)c2cc(C3CC3)nc3c2cnn3C(C)C)cc1`, the inhibition is 1.51%. With `O=C(Nn1cnnc1)c1ccc(OC(F)(F)C(F)C(F)(F)F)cc1` (stereo unspecified) the figure was 7.79%; with `CCCNC(=S)NNC(=O)c1cc(-c2cccnc2)nc2ccccc12`, 0.84%; with `CS(=O)(=O)c1cccc(C(=O)Nc2cccc(S(=O)(=O)N3CCCC3)c2)c1`, 3.17%. To `CC(=O)N1CCN(C(=O)c2ccc(NS(=O)(=O)c3ccc4c(c3)OCCO4)cc2)CC1` belongs 5.18%; to `COc1ccccc1/C=N/NC(=O)CSc1ccc2ccccc2n1`, 17.4%; to `O=C(CSc1ccc2ccccc2n1)N/N=C/c1ccccc1O`, 4.3%. Turning to `O=C(CNC(=O)c1ccc(Cl)cc1Cl)NCc1ccccn1`, the inhibition is -0.06%.

As for `CC1CCN(S(=O)(=O)c2ccc3ccccc3c2)CC1`, the inhibition is 1.45%. With `CC1CCN(S(=O)(=O)c2ccc3[nH]c(=O)[nH]c3c2)CC1` the figure was 6.82%.

On to `Cc1ccc2c(c1)N(C(C)C(=O)NCc1ccc3c(c1)OCO3)C(=O)CO2` (stereo unspecified), for which the inhibition was 11.4%. As for `Cc1ccc(C(=O)COC(=O)c2nc3nccc(C)n3n2)c(C)c1`, the inhibition is 5.3%. With `NC(=O)c1cc2ccncc2c2ccccc12` the figure was 8.91%. With `CC1NC(C)(C)Cc2c1ccc1ccccc21` (stereo unspecified), the inhibition is 2.36%. In the case of `CC1CC2(CCCCC2)Nc2ccc3ccccc3c21` (stereo unspecified), the inhibition is 12.5%. To `Cc1cccc(OCC(=O)NNC(=O)C2CCN(c3ncnc4sc(C)c(C)c34)CC2)c1` belongs 12.2%; to `COc1ccc(Nc2nc(OC)nc(OC)n2)cc1`, 14.1%; to `CNc1nc(Nc2ccc(C(C)=O)cc2)nc(OC(C(F)(F)F)C(F)(F)F)n1`, 8.39%. To `CCCC(C)NC(=O)CN1C(=O)c2cccc3cccc1c23` (stereo unspecified) belongs 7.54%. With `CN(CCc1ccccn1)Cc1ccc(Cl)cc1` the figure was 24%. Regarding `CN(CCc1ccccn1)Cc1ccc(Cl)cc1Cl`, the inhibition was 19.1%. `COc1ccc(CN(C)Cc2ccccc2)c(OC)c1OC`: the inhibition is 4.85%. With `CCc1ccc(CN(C)CCc2ccccn2)cc1`, the inhibition was 13.2%. With `Cc1cccc(CN(C)CCc2ccccn2)c1` the figure was 9.5%; with `COc1ccc(CCN(C)Cc2ccc(OC)c(OCc3ccccc3)c2)cc1OC`, 18.3%. With `CN(CCc1ccccn1)Cc1ccc(Cl)c(Cl)c1` the figure was 27.1%; with `Cc1ccc(CN(C)CCc2ccccn2)cc1`, 13%; with `CC(C)=CCCC(C)=CCN1C(=O)CN(C)C1=O`, 4.98%. With `CC(=O)c1cccc(NC(=O)C(C)OC(=O)CCC2CCCCC2)c1` (stereo unspecified) the figure was 1.73%; with `O=[N+]([O-])c1cccc(/C=N/n2cnnc2)c1O`, 4.49%; with `Cc1onc(-c2ccccc2Cl)c1C(=O)NCCCN1CCOCC1`, 12%. On to `NS(=O)(=O)c1ccc(N/N=C/c2cn(-c3ccccc3)nc2-c2cccs2)cc1`, for which the inhibition was 2.12%.

Consider `CCN(CCCCCCN)c1ccc2c(=O)[nH][nH]c(=O)c2c1`, for which the inhibition is 3.58%.

As to `Cc1ccc(-n2ncc3c(NNC(=O)c4ccco4)ncnc32)c(C)c1`, the inhibition is 7.64%. For `CCc1ccc(C2=NN(CCC(=O)NCC3CCCO3)C(=O)CC2)cc1` (stereo unspecified), the inhibition was 11.8%. To `CCNC(=S)N(CCc1c(C)[nH]c2ccc(OC)cc12)Cc1cccnc1` belongs 12.7%; to `O=C(NC1CCCCC1)c1sc(=S)n2c1[nH]c(=O)c1ccccc12`, 10.6%.

`O=C(NCc1ccccc1)c1ccc2c(=O)[nH]c3c(C(=O)NCC4CCCO4)sc(=S)n3c2c1` (stereo unspecified): the inhibition was 16.2%. Take `Cc1ccccc1Cn1nc(C)c(NC(=O)c2cc(CC(C)C)on2)c1C`: the inhibition is 9.15%. Regarding `COc1ccc(NC(=O)c2c(NC(=O)CNCc3ccco3)sc3c2CCC3)cc1`, the inhibition was 15.6%. Turning to `COC(=O)c1c(NC(=O)c2ccco2)sc2c1CCC2`, the inhibition was 15.8%.

(Values after PubChem BioAssay AID624330 (Southern Research Specialized Biocontainment Screening …, 2012).)
